Measured values: paper PMC5540273 (PLoS ONE, 2017)

Experiments:
Conditions in all cases: concentration: 1 μM, replicates: in singlicate; n = 1
MRCKB = tested on: T1, MRCKB
T1 construct: gene CDC42BPB

MST1R = tested on: MST1R
MST1 = tested on: T2, MST1
T2 construct: gene STK4

MST2 = tested on: T3, MST2
T3 construct: gene STK3

MST3 = tested on: T4, MST3
T4 construct: gene STK24

MST4 = tested on: MST4
MTOR = tested on: MTOR
MUSK = tested on: MUSK
MYLK2 = tested on: MYLK2
MYLK4 = tested on: MYLK4
MYLK = tested on: MYLK
MYO3A = tested on: MYO3A
MYO3B = tested on: MYO3B
NDR1 = tested on: T5, NDR1
T5 construct: gene STK38

NDR2 = tested on: NDR2
NEK10 = tested on: NEK10
NEK11 = tested on: NEK11
NEK1 = tested on: NEK1
NEK2 = tested on: NEK2
NEK3 = tested on: NEK3
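Further: KINOMEscan kinase panel screen.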

| SMILES | %Inh (MRCKB) [%] | %Inh (MST1R) [%] | %Inh (MST1) [%] | %Inh (MST2) [%] | %Inh (MST3) [%] | %Inh (MST4) [%] | %Inh (MTOR) [%] | %Inh (MUSK) [%] | %Inh (MYLK2) [%] | %Inh (MYLK4) [%] | %Inh (MYLK) [%] | %Inh (MYO3A) [%] | %Inh (MYO3B) [%] | %Inh (NDR1) [%] | %Inh (NDR2) [%] | %Inh (NEK10) [%] | %Inh (NEK11) [%] | %Inh (NEK1) [%] | %Inh (NEK2) [%] | %Inh (NEK3) [%] |
| --- | --- | --- | --- | --- | --- | --- | --- | --- | --- | --- | --- | --- | --- | --- | --- | --- | --- | --- | --- | --- |
| COc1ccc(Nc2nccc(N3CCC(NS(=O)(=O)c4ccc(NC(C)=O)cc4)C3)n2)cc1 (stereo not shown) [GSK1379729] | 15 | 25 | 7 | 0 | 0 | 9 | 43 | 18 | 29 | 1 | 15 | 8 | 2 | 10 | 0 | 0 | 1 | 0 | 8 | 7 |
| Nc1n[nH]c2ncc(-c3ccccc3)cc12 [SB-517081] | 0 | 41 | 0 | 0 | 0 | 0 | 7 | 28 | 15 | 61 | 39 | 20 | 0 | 27 | 0 | 24 | 0 | 0 | 27 | 21 |
| Cl.c1ccc(Cn2cnc3cc(Nc4ncnc5ccccc45)ccc32)cc1 [GW272142] | 0 | 40 | 0 | 0 | 0 | 0 | 28 | 29 | 0 | 6 | 1 | 10 | 0 | 9 | 4 | 15 | 0 | 0 | 0 | 0 |
| CN1C(=O)C(Nc2ccccc2)=C(c2ccccc2)C1=O [SB-300079] | 0 | 0 | 0 | 0 | 0 | 0 | 26 | 0 | 5 | 28 | 0 | 0 | 0 | 39 | 0 | 7 | 4 | 0 | 0 | 21 |
| Nc1ncnc2c1ncn2-c1ccc(Cl)cc1 [AH2635] | 0 | 17 | 2 | 0 | 0 | 0 | 11 | 0 | 14 | 8 | 0 | 49 | 0 | 0 | 31 | 27 | 0 | 0 | 0 | 0 |
| O=C(NCCNc1ccnc(Nc2ccc(F)cc2)n1)Nc1ccc2c(c1)OCO2 [GSK1379882] | 0 | 6 | 0 | 22 | 11 | 0 | 11 | 0 | 15 | 9 | 23 | 32 | 0 | 10 | 20 | 0 | 7 | 0 | 7 | 16 |
| COc1cc2ncn(-c3cc(OCCCc4ccccc4)c(C(N)=O)s3)c2cc1OC [GSK205189] | 0 | 14 | 0 | 0 | 11 | 0 | 1 | 50 | 8 | 65 | 23 | 3 | 0 | 0 | 0 | 0 | 0 | 0 | 36 | 0 |
| Cn1c(=O)c(F)c(Nc2ccc(I)cc2F)c2c(=O)n(OC[C@H](O)CO)cnc21 | 0 | 0 | 19 | 0 | 0 | 0 | 0 | 8 | 1 | 0 | 22 | 0 | 28 | 7 | 3 | 0 | 0 | 0 | 14 | 35 |
| COC(=O)c1c(-c2ccccc2)c2cc(Br)ccc2c(=O)n1Cc1ccc(S(C)(=O)=O)cc1 | 0 | 43 | 10 | 32 | 5 | 0 | 28 | 7 | 0 | 2 | 20 | 26 | 0 | 7 | 19 | 0 | 0 | 0 | 10 | 21 |
| Nc1nc(-c2ccccc2F)c(-c2ccnc3ccccc23)s1 [GW560459] | 0 | 33 | 8 | 0 | 7 | 0 | 21 | 0 | 8 | 1 | 11 | 20 | 0 | 16 | 0 | 3 | 0 | 7 | 0 | 1 |
| COc1cccc(C2=C(N(C)c3ccccc3)C(=O)NC2=O)c1 [SB-334865] | 0 | 10 | 5 | 0 | 0 | 0 | 19 | 2 | 9 | 0 | 1 | 22 | 0 | 16 | 0 | 22 | 0 | 0 | 0 | 26 |
